Among all 2,100 compounds or so, about 760 (36%) were called active. Only a sample is shown. Unmarked numbers belong to inactive results.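 How the source made its calls: active means thallium-flux fluorescence traces judged by eye to show enhanced or reduced glutamate response, manual score 1 or -1, so both directions (some results past the limit were not filed as active); inactive means the rest, including fluorescent or raised-baseline compounds.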
Test: non-GIRK thallium flux modulation in mGlu8 cells, confirmation, counter-screen for GIRK activator project, cell-based, HEK-293 rmGlu8, no GIRK (AID 623868);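 further: extra codes mark interference with 3 for fluorescent and 4 for baseline rise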
Details: thallium flux fluorescence, at 10 µM, actives lie on both sides, codes: 1 enhancer, -1 blocker, 0 none, thallium stimulus containing EC20 glutamate

Structure (SMILES) | manual score
CC(C)(C)c1csc(NC(=O)c2ccc3nccnc3c2)n1 | 0
COc1ccc(-c2nn(-c3ccccc3)cc2/C=N/n2cnnc2)cc1OC | 0
O=C(Nc1ccc(F)c(F)c1)NC1CCCCC1 | 0
CCOC(=O)Cn1c(=O)oc2cc(S(=O)(=O)NCCCc3ccccc3)ccc21 | 0
Cc1cc(C=C2C(=O)c3ccccc3C2=O)c(C)n1-c1ccccc1 | 3
CCCCCCCC1CC(CSC(=N)N)OC1=O (configuration not stated) | 0
N#CC1=C(N)SC(N)=C(C#N)C1c1c(Cl)cccc1Cl | -1 (active)
CC(C)CNC(=S)Nc1ccc(Oc2ccccc2)cc1 | 0
Clc1ccc(Cc2ccc(SCc3ccccc3)nn2)c(Cl)c1 | 0
COc1ccc(CO/N=C/c2c(C)[nH]c(=O)[nH]c2=O)cc1 | 0
O=C(Cn1c(=O)[nH]c2ccsc2c1=O)NC1CCCCCC1 | 0
N#Cc1c(-c2ccco2)nc(SCc2ccc(F)cc2)[nH]c1=O | -1 (active)
CC(C)C(=O)Nc1nnn(C)n1 | 0
Clc1cccc(CSc2nc3ccncc3[nH]2)c1 | 0
Cc1ccc(-n2c(CSc3nc(C)cc(C)n3)nnc2SCC(=O)NCc2ccco2)cc1 | 0
O=C(c1ccccc1CCc1ccccc1)N1CCN(c2ccccn2)CC1 | 0
O=C(N1CCCCC1)N1CCN(C(=O)N(c2ccccc2)c2ccccc2)CC1 | 0
Cc1cccc(NC(=S)N/C(=N/S(=O)(=O)c2ccccc2)c2ccccc2)c1 | 1 (active)
O=C(Nc1ccc2c(c1)OCCO2)NC12CC3CC(CC(C3)C1)C2 | 0
CCOC(=O)c1c(C)[nH]c(C(=O)COC(=O)CNC(=O)c2ccc(Cl)cc2)c1C | 0
COC(=O)c1sc(NC(=S)NC(=O)c2ccccc2Cl)nc1C | 1 (active)
Cc1ncoc1C(=O)Nc1ccc(Oc2ccccc2)cc1 | 0
CN(C)CCNc1ncnc2c1cnn2-c1ccc(Cl)cc1 | 0
Cc1ccc(NC(=O)Cc2ccccc2Cl)cc1S(=O)(=O)N(C)C | 0

Structure (SMILES) | manual score
COC(=O)c1sccc1NC(=O)CSc1ccccc1NS(=O)(=O)c1ccc(Cl)cc1 | 0.5
Cc1c(C(=O)O)[nH]c2c1C(=O)CC(c1ccc(Cl)cc1)C2 (configuration not stated) | 0
O=C(Cc1csc(Nc2nc(=S)[nH]c3ccccc23)n1)NCc1cccc(Cl)c1 | 1 (active)
CCn1c(SCC(N)=O)nc2sc3c(c2c1=O)CCCC3 | 1 (active)
CC(=C/c1ccccc1)/C=N/n1c(-c2ccco2)n[nH]c1=S | 1 (active)
C/C(CC(O)c1ccc2ccccc2n1)=N/O (configuration not stated) | 0
O=c1c2cc(Br)ccc2nc(-c2cccc(C(F)(F)F)c2)n1O | 1 (active)
O=C(Nc1nc(=O)c2ccccc2s1)c1ccc(Cl)cc1 | 1 (active)
Fc1ccc(NC(=S)N/N=C/c2ccc(F)c(F)c2)c(F)c1 | 1 (active)
COc1ccc(Nc2nc(N)nc(CSc3nnc(C)s3)n2)cc1 | 0
Cc1ccc(Cn2c(SCC(=O)N3CC(=O)Nc4ccccc43)nc3ccccc3c2=O)cc1 | 1 (active)
S=c1nn[nH]n1C12CC3CC(CC(C3)C1)C2 | 1 (active)
Cc1ccc(NC(=O)c2cc(NC(=O)CCC(=O)O)ccc2N2CCCCC2)cc1 | 0
COC(=O)c1ccc2c(=O)n(CC3CCCO3)c(=S)[nH]c2c1 (configuration not stated) | 1 (active)
CCC(=O)Oc1ccc(C/C(=N\O)c2ccc(O)cc2O)o1 | -1 (active)
CCCCOc1cccc(OCCCC)c1C(=O)Nc1cc(C)on1 | 0
Cc1cccc(CSc2cccc3cccnc23)c1 | 1 (active)
COc1ccccc1N1CCN(C(=O)CCn2c(=O)[nH]c3ccsc3c2=O)CC1 | 0
NC(=O)c1noc(C(=O)N(CC(=O)NC2CCCC2)Cc2ccc3c(c2)OCO3)c1N | 0
CCCCn1c(=O)nc2n(-c3ccccc3)c3ccccc3cc-2c1=O | 0
CCCCN(CCCC)C(=O)CSc1nnc2n(C)c(=O)c3c4c(sc3n12)CCCC4 | -1 (active)
CC1CCCN(C(C(=O)Nc2ccc3c(c2)OCO3)c2ccccc2)C1 (configuration not stated) | -0.5
CCc1cc(C(=O)NNC(=S)Nc2cccc(C)c2)cs1 | 1 (active)
COc1ccc(NC(=O)CSc2nnc(-c3ccccn3)n2Cc2ccco2)cc1OC | 0

Structure (SMILES) | manual score
Cc1ccc(N(C(=O)CCC(=O)Nc2cc(C)on2)C(C(=O)NC2CCCC2)c2cccs2)cc1 (configuration not stated) | 0
Cc1ccc(OCC(O)Cn2c(=N)n(Cc3ccccc3)c3ccccc32)cc1 (configuration not stated) | 0
COc1ccc2occ(C(=O)c3ccc(N=C(C)N(C)C)cc3)c2c1 | 0
O=C(Nc1nc(-c2ccccc2)c(-c2ccccc2)o1)c1ccc(F)cc1 | 1 (active)
O=C(/C=C/c1ccccc1)NC(NC(=S)Nc1cccc(Cl)c1)C(Cl)(Cl)Cl (configuration not stated) | 0
CC1(C)CC2CC(C)(CN2c2ncnc3ccccc23)C1 (configuration not stated) | 0
CCOC(=O)CC1=C(C(=O)OCC)C(c2cccs2)C(C#N)=C(N)O1 (configuration not stated) | -0.5
CC1(C)Cc2nc(NCCN3CCOCC3)c(C#N)cc2CO1 | 0
CCCN1C(=O)/C(=C/c2ccc(C)s2)NC1=S | 1 (active)
CCCOc1cccc(OCCSc2nc(C)cc(=O)[nH]2)c1 | 0
Cc1ccc(C(=O)c2ccc(N3CCOCC3)c(F)c2)cc1 | 0
Cc1c(C(=O)N2CCc3ccccc32)oc2c1C(=O)CC(C)(C)C2 | 0
Fc1ccccc1NC(=S)N/N=C/c1ccccc1Br | 1 (active)
Cc1ccc(-n2ncc3c(SCc4ccccc4)ncnc32)cc1 | 1 (active)
Brc1ccccc1-c1nnc2sc(-c3ccc4c(c3)OCCO4)nn12 | -1 (active)
O=S(=O)(Nc1nc(-c2sccc2Cl)cs1)c1cc(Cl)ccc1Cl | 0
CN(C)CCCOc1nc2c(c(=O)n(C)c(=O)n2C)n1C | 1.5
COc1ccc(NC(=S)Nc2ccc(OCc3ccccc3)cc2)cc1OC | 0
CCC(Sc1ccc2nnc(-c3ccc(F)cc3)n2n1)C(=O)OC (configuration not stated) | -1 (active)
O=C1NC(=S)/C(=C\c2ccc(-c3ccccc3Cl)o2)S1 | 3
COc1ccccc1/C=C/C(=O)NC(=S)N(C)C1CCCCC1 | 1 (active)
COc1cccc(NC(=O)Nc2cccs2)c1 | 0
CCOC(=O)c1c2n(c3c(NCc4ccccc4)ncnc13)CCCC2 | -1 (active)
CC(C)OC(=O)c1c(NS(=O)(=O)c2ccccc2)sc2c1CCCC2 | 1 (active)

Source: PubChem BioAssay AID623868 (Vanderbilt High Throughput Screening Facility, 2012)
